Results filed as inconclusive are left out. The source made the active and inactive calls. Rule for the calls, unless noted: active = hit-call score of the fitted dose curve at least 0.9, where 1 is the maximum; inconclusive = response in the unintended direction; inactive = score below 0.9.
Legend:
[1] = Tanguay_ZF_120hpf_OTIC_legacy: (Legacy) Oregon State University Tanguay Lab 120 Hour Post-fertilization zebrafish Assay for Otic Vesicle Malformation (AID 2283639)
Procedure, shortened: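 Otic vesicle malformation is read as a yes/no morphology call at 120 hpf. Exposure is static at 28C with 0.64% (vol/vol) DMSO; embryos that die are excluded from non-mortality endpoints.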

[2] = Tanguay_ZF_120hpf_PE_legacy: (Legacy) Oregon State University Tanguay Lab 120 Hour Post-fertilization zebrafish Assay for Pericardial Edema (AID 2283640)
Procedure, shortened: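 Tropical 5D wild-type zebrafish embryos were statically exposed until 120 hpf at 28C, with 0.64% DMSO final. Pericardial edema was scored by brightfield as present or absent; endpoints were not scored in dead embryos.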

[3] = Tanguay_ZF_120hpf_BRAI_legacy: (Legacy) Oregon State University Tanguay Lab 120 Hour Post-fertilization zebrafish Assay for Brain Malformation (AID 2283641)
Procedure, shortened: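 Tropical 5D wild-type zebrafish embryos exposed statically until 120 hpf at 28C, 0.64% DMSO final, sealed and dark. Brain malformation scored present/absent by brightfield at 120 hpf; dead embryos excluded. Trimethyltin chloride 5uM positive control.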

[4] = Tanguay_ZF_120hpf_SOMI_legacy: (Legacy) Oregon State University Tanguay Lab 120 Hour Post-fertilization zebrafish Assay for Somite Malformation (AID 2283647)
Procedure, shortened: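 Dechorionated Tropical 5D wild-type zebrafish embryos, one per well from 6 hpf, statically exposed at 28C to 120 hpf in 0.64% DMSO; somite malformation scored present/absent by brightfield; trimethyltin 5 uM positive control; dead embryos not scored.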

[5] = Tanguay_ZF_120hpf_PFIN_legacy: (Legacy) Oregon State University Tanguay Lab 120 Hour Post-fertilization zebrafish Assay for Pectoral Fin Malformation (AID 2283648);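 note: each larva judged yes or no for fin defect by brightfield with dead larvae skipped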
Procedure, shortened: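 Tropical 5D wild-type embryos, dechorionated with pronase at 4 hpf, were placed singly in wells at 6 hpf and statically exposed until 120 hpf at 28C, sealed and dark, with 0.64% (vol/vol) final DMSO; pectoral fin malformation scored present/absent.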

[6] = Tanguay_ZF_120hpf_CFIN_legacy: (Legacy) Oregon State University Tanguay Lab 120 Hour Post-fertilization zebrafish Assay for Caudal Fin Malformation (AID 2283649)
Procedure, shortened: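 Dechorionated Tropical 5D wild-type embryos, one per well from 6 hpf, static exposure to 120 hpf at 28C in 0.64% DMSO. Caudal fin malformation scored by brightfield as present/absent; not scored in dead embryos.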

[7] = Tanguay_ZF_120hpf_PIG_legacy: (Legacy) Oregon State University Tanguay Lab 120 Hour Post-fertilization zebrafish Assay for Pigmentation Malformation (AID 2283650)
Procedure, shortened: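 Tropical 5D wild-type zebrafish embryos, dechorionated with pronase at 4 hpf, were exposed singly from 6 hpf to 120 hpf statically at 28C in sealed, dark plates with 0.64% DMSO; pigmentation scored present/absent by brightfield microscopy, fitted against DMSO.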

[8] = Tanguay_ZF_120hpf_CIRC_legacy: (Legacy) Oregon State University Tanguay Lab 120 Hour Post-fertilization zebrafish Assay for Circulatory Malformation (AID 2283651)
Procedure, shortened: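 Using wild-type Tropical 5D zebrafish, we exposed dechorionated embryos from 6 to 120 hpf in embryo medium with 0.64% DMSO. Circulatory defects were scored as present or absent; 5uM trimethyltin chloride served as positive control.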

[9] = Tanguay_ZF_120hpf_SWIM_legacy: (Legacy) Oregon State University Tanguay Lab 120 Hour Post-fertilization zebrafish Assay for Swim Bladder Malformation (AID 2283654);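 note: swim bladder malformation in each larva scored yes or no under brightfield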
Procedure, shortened: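 Dechorionated Tropical 5D wild-type embryos, placed singly from 6 hpf, were statically exposed at 28C to 120 hpf with 0.64% DMSO final; swim bladder malformation was scored present/absent by brightfield microscopy, gain of signal relative to DMSO controls.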

[10] = Tanguay_ZF_120hpf_TRUN_legacy: (Legacy) Oregon State University Tanguay Lab 120 Hour Post-fertilization zebrafish Assay for Truncated Body (AID 2283655)
Procedure, shortened: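 Dechorionated Tropical 5D wild-type embryos placed singly from 6 hpf and statically exposed to 120 hpf at 28C, final DMSO 0.64%. Truncated body scored as present/absent by brightfield; not scored in dead embryos.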

[11] = Tanguay_ZF_120hpf_NC_legacy: (Legacy) Oregon State University Tanguay Lab 120 Hour Post-fertilization zebrafish Assay for Notochord and Tail Malformation (AID 2283656)
Procedure, shortened: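 Dechorionated 5D zebrafish, 1/well from 6 hpf; static exposure to 120 hpf, 28C, sealed, dark; final DMSO 0.64% v/v. NC scored binary (present/absent); dead embryos not scored. Fit vs DMSO baseline, gain direction.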

[12] = Tanguay_ZF_120hpf_TR_legacy: (Legacy) Oregon State University Tanguay Lab 120 Hour Post-fertilization zebrafish Assay for Touch Response (AID 2283667)
Procedure, shortened: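 Tropical 5D wild-type zebrafish embryos were exposed statically in sealed, foil-covered plates at 28C until 120 hpf, with 0.64% (vol/vol) final DMSO. Touch response was scored as present or absent; embryos that died were not scored.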

[13] = Tanguay_ZF_120hpf_ActivityScore_legacy: (Legacy) Oregon State University Tanguay Lab 120 Hour Post-fertilization zebrafish Assay Score for Activity (AID 2283742)
Procedure, shortened: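 Tropical 5D wild-type zebrafish embryos, dechorionated with pronase at 4 hpf, were exposed singly from 6 hpf to 120 hpf statically at 28C in 0.64% DMSO. Malformations and mortality were scored as binary by brightfield, with the activity score combining 18 morphology components.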

[14] = CCTE_Deisenroth_AIME_96WELL_CTox_Active: Cytotoxicity Assessment (CTOX) in CCTE's 96-well Estrogen Receptor Transactivation Assay with AIME metabolic competence (metabolism positive), Deisenroth Lab (AID 2284028)
Procedure, shortened: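 Chemicals (0.002–200 uM) were first incubated 2 h with alginate-immobilized phenobarbital/beta-naphthoflavone-induced male rat liver S9; conditioned medium then went onto VM7Luc4E2 cells for 24 h, with viability read by protease-substrate fluorescence, fitted bidirectionally.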

[15] = CCTE_Deisenroth_AIME_96WELL_CTox_Inactive: Cytotoxicity Assessment (CTOX) in CCTE's 96-well Estrogen Receptor Transactivation Assay without AIME metabolic competence (metabolism negative), Deisenroth Lab (AID 2284029)
Procedure, shortened: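 Chemicals (10-point series, 0.002-200 uM) were incubated 2 h with alginate-water microspheres lacking S9. The conditioned medium was then transferred onto VM7Luc4E2 cells for 24 h. Viability was measured by protease-substrate cleavage to a fluorescent probe, with loss of signal fitted bidirectionally; n≥4 experimental replicates.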

[16] = target: Estrogen receptor (Homo sapiens) (UniProt P03372); assay: CCTE_Deisenroth_AIME_384WELL_LUC_Active: CCTE's 384-well Estrogen Receptor Transactivation Assay with AIME metabolic competence (ERTA luciferase; metabolism positive), Deisenroth Lab (AID 2284030)
Sequence of Estrogen receptor (Homo sapiens) (P03372 whole entry, looked up): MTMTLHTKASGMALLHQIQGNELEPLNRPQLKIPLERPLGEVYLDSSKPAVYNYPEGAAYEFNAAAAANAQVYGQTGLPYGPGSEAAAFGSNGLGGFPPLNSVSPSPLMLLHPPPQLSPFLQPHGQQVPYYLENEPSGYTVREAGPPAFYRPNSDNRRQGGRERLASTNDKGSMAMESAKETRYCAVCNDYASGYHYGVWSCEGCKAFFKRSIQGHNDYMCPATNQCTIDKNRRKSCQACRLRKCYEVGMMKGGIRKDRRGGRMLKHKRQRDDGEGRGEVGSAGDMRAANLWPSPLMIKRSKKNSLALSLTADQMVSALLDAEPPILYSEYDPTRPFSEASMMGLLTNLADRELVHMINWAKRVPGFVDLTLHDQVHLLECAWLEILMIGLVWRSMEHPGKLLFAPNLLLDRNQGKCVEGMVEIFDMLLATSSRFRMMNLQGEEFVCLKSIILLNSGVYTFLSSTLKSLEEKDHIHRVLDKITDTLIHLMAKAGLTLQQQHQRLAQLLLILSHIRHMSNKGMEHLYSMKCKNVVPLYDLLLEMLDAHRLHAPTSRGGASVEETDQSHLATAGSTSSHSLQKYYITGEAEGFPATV
Procedure, shortened: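 Chemicals (10-point, 0.002-200 uM) were first incubated 2 hours with alginate-immobilized induced male Sprague Dawley rat liver S9. The conditioned medium was then applied to VM7Luc4E2 cells for 24 hours, with ER luciferase induction read by luminescence relative to 17beta-estradiol.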

[17] = target: Estrogen receptor (Homo sapiens) (UniProt P03372); assay: CCTE_Deisenroth_AIME_384WELL_LUC_Inactive: CCTE's 384-well Estrogen Receptor Transactivation Assay without AIME metabolic competence (ERTA luciferase; metabolism negative), Deisenroth Lab (AID 2284038);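 note: VM7Luc4E2 breast cells given medium preincubated 2 h with S9-free microspheres; hits raise estrogen receptor luciferase signal so potencies reflect agonists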
Procedure, shortened: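 Chemicals (10-point series, 0.002 - 200 uM) were incubated 2 hours with alginate-water microsphere lids lacking S9, then the conditioned medium was transferred to VM7Luc4E2 breast cells for 24 hour. Luciferase induction was read by bioluminescence, fitted upward relative to 17beta-estradiol.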

[18] = target: Estrogen receptor (Homo sapiens) (UniProt P03372); assay: CCTE_Deisenroth_AIME_384WELL_LUC_Shift: CCTE's 384-well Estrogen Receptor Transactivation Assay with AIME metabolic competence data shift (ERTA luciferase; difference in metabolism positive and negative), Deisenroth Lab (AID 2284041; active = hit-call score of the fitted dose curve at least 0.9, where 1 is the maximum; inactive = score below 0.9;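 note: shift is response with S9 minus without S9 so positive means metabolism raised ER signal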)
Procedure, shortened: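 Here, parent compounds undergo 2 h phase I metabolism by PB/BNF-induced rat S9 before 24 h transactivation in VM7Luc4E2 cells; the curve models S9-positive minus S9-negative response over a 10-point series.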

[19] = UKN2_HCS_IMR90_neural_migration: University of Konstanz (UKN) Leist Lab Neural Crest Cell Migration Assay in human induced IMR90 Pluripotent Stem Cells (UKN2) (AID 2284204; active = hit-call score of the fitted dose curve at least 0.9, where 1 is the maximum; inactive = score below 0.9); settings: actives raise or lower the signal
Procedure, shortened: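 iPSC-derived IMR90 neural crest cells on PLO/laminin/fibronectin were seeded around silicone stoppers; after stopper removal, migration in N2-S medium with EGF and FGF ran 24 h before 24 h chemical exposure. Calcein-AM/Hoechst high-content imaging; bidirectional fit versus DMSO.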

[20] = UKN4_HCS_LUHMES_neurite_outgrowth: University of Konstanz (UKN) Leist Lab Neurite Outgrowth Assay in human LUHMES cells (UKN4) (AID 2284206; active = hit-call score of the fitted dose curve at least 0.9, where 1 is the maximum; inactive = score below 0.9); settings: actives raise or lower the signal
Procedure, shortened: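 2-day-differentiated LUHMES, 24 h cpd exposure, live calcein-AM + H-33342 stain, HCS fluorescence imaging of neurite area; DMSO = baseline, bidirectional fit.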

Measured: AC50

CCC(C)=NO
not listed: [14] | [15] | [16] | [17] | [18] | [19] | [20]
inactive: all other assays above

Cc1cc(-n2nc3ccc(Cl)cc3n2)c(O)c(C(C)(C)C)c1
inactive: [14] | [15]

CCCCCCC1CCC(=O)O1 (stereo not given)
active: [16] 0.244 nM | [17] 1.29 nM | [18] 0.196 nM

Oc1cccc2ccccc12
inactive: [19]
active: [20] 26300 nM

— PubChem BioAssay (EPA / NIEHS)
